Records with an inconclusive call do not appear. Entries that show only a call come without a potency. Active and inactive are the calls of the source. Calls come from the whole dose curve; as a rule, active = well fitted curve in the direction sought with a large enough effect; inconclusive = small, poorly fitted or top-dose-only effect, or another doubt; inactive = no such curve, though single readings can be large; an effect the other way counts as inactive or inconclusive.
Key:
[1] = target: Cellular tumor antigen p53 (Homo sapiens) (UniProt P04637); assay: Primary qHTS for small molecule compounds that upregulate eGFP-tagged delta133p53alpha (in N-terminal) cells. (AID 2060322); conditions: NCI-H358 eGFP-delta133p53alpha fluorescence, 24 h; activation: active compounds read high; note: nearly all actives have a fitted effect of over 75% in size; note: potency is the fitted concentration of half-maximal effect;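 for activation: cells pre-induced with doxycycline then dosed without doxycycline; series mostly up to about 56 µM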
Chain of Cellular tumor antigen p53 (Homo sapiens) (P04637 whole entry, looked up): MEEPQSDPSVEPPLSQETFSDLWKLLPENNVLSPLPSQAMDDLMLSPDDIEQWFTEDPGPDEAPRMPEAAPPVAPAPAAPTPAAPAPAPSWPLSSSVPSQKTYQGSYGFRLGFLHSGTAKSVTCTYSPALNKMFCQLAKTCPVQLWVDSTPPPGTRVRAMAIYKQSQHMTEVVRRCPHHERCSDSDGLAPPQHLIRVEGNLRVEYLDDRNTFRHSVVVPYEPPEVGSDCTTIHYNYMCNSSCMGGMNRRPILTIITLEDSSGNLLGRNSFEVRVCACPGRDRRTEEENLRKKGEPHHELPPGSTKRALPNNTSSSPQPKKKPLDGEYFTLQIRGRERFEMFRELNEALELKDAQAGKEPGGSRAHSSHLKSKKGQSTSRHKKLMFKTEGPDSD
In short: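 NCI-H358 cells pre-induced 24 h with 10 ng/ml doxycycline for eGFP-delta133p53alpha, plated dox-free and exposed 24 h at 37C to titrated compounds. Fixed, Hoechst-stained; gated GFP peak intensity by laser scanning cytometry, normalized to DMSO (0%) and 57.5 uM 5-azacytidine (100%).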

[2] = target: Aldehyde dehydrogenase, mitochondrial (Homo sapiens) (UniProt P05091); assay: qHTS for Inhibitors of the Aldehyde Dehydrogenase Family (ALDH2) Primary screen (AID 2061308); note: nearly all actives have a fitted effect of over 55% in size
[3] = target: Retinaldehyde dehydrogenase 3 (Homo sapiens) (UniProt P47895); assay: qHTS for Inhibitors of the Aldehyde Dehydrogenase Family (ALDH1A3) Primary screen (AID 2061315)

SMILES	activation [1]	Potency [2]	Potency [3]	Potency [1]	activity change, negative = inhibition [2]	activity change, negative = inhibition [3]
CC(C)C1C(OC(=O)/C=C/c2ccccc2)CC2(C)OC2CCC2(C)OC2C1O (stereo not drawn)	-0.763% (inactive)	inactive	inactive			
CN1c2c(nc(N)[nH]c2=O)NC[C@@H]1CNc1ccc(C(=O)N[C@@H](CCC(=O)O)C(=O)O)cc1	-8.33% (inactive)	inactive	inactive			
CC1CC(=O)C2=C(C1)C1OC1C1(O)C2C(=O)c2cccc(O)c2C1O (stereo not drawn)	4.58% (inactive)	inactive	inactive			
Cc1cc(CS(=O)(=O)c2ccccc2)cc(OCc2ccc(CN3CCC[C@H]3CO)cc2)c1	-28.2% (inactive)	inactive	inactive			
COc1cccc(OC)c1-c1ccc(C[C@H](NC(=O)c2c(Cl)cccc2Cl)C(=O)O)cc1	1.67% (inactive)	inactive	inactive			
C/C=C(/COC(=O)/C(C)=C/C)C(=O)OC(CC)c1ccc(OC)c(OC)c1 (stereo not drawn)	-15.2% (inactive)	inactive	inactive			
CCS(=O)(=O)N1CC(CC#N)(n2cc(-c3ncnc4[nH]ccc34)cn2)C1	4.89% (inactive)	inactive	inactive			
COC(=O)C1=COC(O[C@@H]2O[C@H](CO)[C@@H](O)[C@H](O)[C@H]2O)[C@H]2[C@@H]1[C@H](OC(=O)CCc1ccc(O)cc1)C[C@]2(C)O (stereo partly drawn)	21.4% (inactive)	inactive	inactive			
C=C(C(=O)O)C1CCC(C)C2CCC(=O)OC2(C)C1 (stereo not drawn)	18.8% (inactive)	inactive	inactive			
CC1=CC2/C=C(\C)CCC3OC(C)(C)OC3CCC(=O)C23C(=O)NC(CC(C)C)C3C1C (stereo not drawn)	-10.7% (inactive)	inactive	inactive			
CCCNc1ccc2ncc(-c3ccc4[nH]ncc4c3)n2n1		inactive	inactive	2.39 µM (active)		
Cn1c(=O)n(-c2ccc(C(C)(C)C#N)cc2)c2c3cc(C#Cc4cccnc4)ccc3ncc21	26.8% (inactive)	inactive	inactive			
CC1OC(O[C@H]2CC[C@@]3(C)C(CC[C@]4(C)C3CC=C3C5CC(C)(C)CC[C@]5(C(=O)OC5OC(CO)C(OC6OC(COC7OCC(O)C(O)C7O)C(O)C(O)C6O)C(O)C5O)CC[C@]34C)C2(C)C)C(O)C(O)C1OC1OCC(OC2OCC(O)C(O)C2O)C(O)C1O (stereo partly drawn)	-15.3% (inactive)				-20.7% [at 11.2 µM] (inactive)	10.3% [at 11.2 µM] (inactive)
CC1=C(c2ccc(NC(=O)c3c(F)cccc3F)cc2)CN(c2nccs2)CC1	21.7% (inactive)	inactive	inactive			
C=CC(C)(C)C12Nc3c(ccc4c3OC(C)(C)C=C4)C1(O)CC1C(=O)N3CCCC3C(=O)N12 (stereo not drawn)	-0.763% (inactive)	inactive	inactive			
C[C@@H]1O[C@@H](O[C@H]2[C@H](O[C@H]3CC[C@@]4(C)C(CC[C@]5(C)C4CC=C4C6CC(C)(C)CC[C@]6(C(=O)O[C@@H]6O[C@H](CO[C@@H]7O[C@H](CO)[C@@H](O[C@@H]8O[C@@H](C)[C@H](O)[C@@H](O)[C@H]8O)[C@H](O)[C@H]7O)[C@@H](O)[C@H](O)[C@H]6O)CC[C@]45C)[C@]3(C)CO)OC[C@H](O)[C@@H]2O)[C@H](O)[C@H](O)[C@H]1O (stereo partly drawn)	3.82% (inactive)				15.8% [at 11.2 µM] (inactive)	17.4% [at 11.2 µM] (inactive)
C/C(=C\CO[C@@H]1O[C@H](CO[C@H]2OC[C@](O)(CO)[C@H]2O)[C@@H](O)[C@H](O)[C@H]1O)C(C)(C)O	-5.34% (inactive)	inactive	inactive			
CC(C)=CCC/C(C)=C/CC/C(C)=C/CC[C@]1(C)CCc2cc(O)cc(C)c2O1	-3.05% (inactive)	inactive	inactive			

SMILES	activation [1]	Potency [2]	Potency [3]	Potency [1]	activity change, negative = inhibition [2]	activity change, negative = inhibition [3]
C=C1[C@@H](C2=CC(=O)OC2)CC[C@@]2(O)[C@@H]1CC1[C@H]2CC[C@@H]2C[C@@H](O[C@H]3O[C@@H](C)[C@@H](O[C@@H]4O[C@H](CO[C@@H]5O[C@H](CO)[C@@H](O)[C@H](O)[C@H]5O)[C@@H](O)[C@H](O)[C@H]4O)[C@H](OC)[C@H]3O)CC[C@]12C (stereo partly drawn)	7.14% (inactive)	inactive	inactive			
CC(=O)OC12CC(C)C(O)C1/C=C(/COC1OC(CO)C(O)C(O)C1O)CCC1C(/C=C(\C)C2=O)C1(C)C (stereo not drawn)	-9.16% (inactive)	inactive	inactive			
CC(=O)OC1(C)CC(O)C2(O)C=COC(OC3OC(CO)C(O)C(O)C3O)C12 (stereo not drawn)	-16.8% (inactive)	inactive	inactive			
C[C@@H]1CC[C@]2(C(=O)O[C@@H]3O[C@H](CO[C@@H]4O[C@H](CO)[C@@H](O)[C@H](O)[C@H]4O)[C@@H](O)[C@H](O)[C@H]3O)CC[C@]3(C)C(=CCC4[C@@]5(C)CC[C@H](O)[C@](C)(C(=O)O)C5CC[C@]43C)[C@@H]2[C@]1(C)O (stereo partly drawn)	-6.11% (inactive)	inactive	inactive			
C=C(C)C(C)C1OC23CC4(CO2)C(CCC2C5(C)CCC(OC6OCC(O)C(OC7OC(CO)C(O)C(OC8OCC(O)C(O)C8O)C7O)C6OC6OC(CO)C(O)C6O)C(C)(C)C5CCC24C)C3C(C)(O)C1OC(C)=O (stereo not drawn)	-19.8% (inactive)	inactive	inactive			
CC(C)=CCCC1(C)/C=C/C(OC(=O)C=C(C)C)C(C)(O)/C=C/C(=O)/C(CO)=C\C1 (stereo not drawn)		inactive	inactive	10.4 µM (active)		
CC1=C2C3OC(=O)C(C)C3(O)CCC2(C)CCC1 (stereo not drawn)	2.68% (inactive)	inactive	inactive			
CC(C)(O)/C=C1/C(=O)C(C)(C)C(=O)C(C)(C)C1(O)O[C@@H]1O[C@H](COC(=O)c2cc(O)c(O)c(O)c2)[C@@H](O)[C@H](O)[C@H]1O (stereo partly drawn)	0.763% (inactive)	inactive	inactive			
CC1(C)C2CC[C@]3(C)C(C(=O)C=C4[C@H]5C[C@@](C)(C(=O)O)CC[C@]5(C)CC[C@]43C)[C@@]2(C)CC[C@@H]1O (stereo partly drawn)	6.87% (inactive)	inactive	inactive			
C=CC(C)(C)O[C@@H]1O[C@H](CO[C@@H]2OC[C@](O)(CO)[C@H]2O)[C@@H](O)[C@H](O)[C@H]1O	-18.3% (inactive)	inactive	inactive			
CCOc1nc(NC(=O)Cc2cc(OC)ccc2OC)cc(N)c1C#N	15% (inactive)	inactive	inactive			
CC1(C)CC2C3=CCC4[C@@]5(C)CC[C@H](OC6OCC(O)C(OC7OC(CO)C(O)C(O)C7O)C6O)C(C)(C)C5CC[C@@]4(C)[C@]3(C)C[C@H](O)[C@@]2(CO)[C@H](OC(=O)c2ccccc2)C1 (stereo partly drawn)	19.8% (inactive)	inactive	inactive			
CC(=O)OCC1=CCC2C(C)(C)CCCC2(C)C12CCC(C)(CC(=O)O)O2 (stereo not drawn)	25.9% (inactive)	inactive	inactive			
CC1C(=O)CC2C3CCC(C(=O)O)C12CC3(C)CO (stereo not drawn)	9.92% (inactive)	inactive	inactive			
C/C=C(/C)C(=O)O[C@@H]1C[C@@H](OC(=O)CC(C)C)C2(C)C3C(=O)C=C(C)C2C3C1(C)C (stereo partly drawn)	-29% (inactive)	inactive	inactive			
COc1ccccc1C(=O)Nc1cccc(NC(=O)c2cccc(C)c2)c1	-11.7% (inactive)	inactive	inactive			
COc1cc(NC(=O)Nc2cccc(CNC(=O)O[C@H]3CCOC3)c2)ccc1-c1cnco1	7.14% (inactive)	inactive	inactive			
C[C@@]12C[C@]3(O)O[C@H](O1)[C@]1(COC(=O)c4ccccc4)[C@H]3C[C@@]12O[C@@H]1O[C@H](COC(=O)c2ccccc2)[C@@H](O)[C@H](O)[C@H]1O	-5.34% (inactive)	inactive	inactive			
